Records with an inconclusive call do not appear. A number with no mark means an inactive call. Activity calls are given as the source filed them. Calls come from the whole dose curve; as a rule, active = well fitted cell-killing curve with a large enough effect in the repeat runs; inconclusive = weak or mixed curves, or effect the other way; inactive = no such curve, though single readings can be large or run the other way.
% is set by controls: 0 for no effect and ±100 for the full control effect.

The assay can be described thus: qHTS assay to identify small molecule antagonists of the retinoid-related orphan receptor gamma (ROR-gamma) signaling pathway - cell viability counter screen (AID 1159520). Note: nearly all actives have a fitted effect of over 50% in size. The note with it: Tet-on RORgamma CHO cells viability, ATP luminescence, 16 h; series mostly up to 92.4 µM. The source says: U.S. Tox21 Program National Center for Advancing Translational Sciences [NCATS] NIH Chemical Genomics Center [NCGC] U.S. Environmental Protection Agency [EPA] National Institutes of Environmental Health Sciences [NIEHS] National Toxicology Program [NTP] U.S. Food and Drug Administration [FDA] Tox21 Assay Overview: Nuclear steroid hormone receptors are involved in many biological processes including inflammatory responses, cell proliferation, and apoptosis. Environmental factors or compounds disrupting these nuclear receptor pathways and gene expression may promote susceptibility to immunotoxicants and autoimmune diseases. One important group of these expression factors are the retinoid-related orphan receptors. To assess compounds that may interfere with the retinoid-related orphan receptor gamma (ROR-gamma) transcription factor, a cell-based luciferase assay was used. The CHO cell-based assay utilizes a TET-inducible ROR expression factor and ROR response element-LUC reporter gene. Reporter gene activity was induced using Doxycycline Hyclate and measured after 16 hr incubation. Tet-on ROR gamma CHO cells were used to screen against the Tox21 10K compound library for cytotoxicity by measuring the viability of the cells based on the quantitation of the ATP.
Tox21 Assay Protocol Summary: Tet-on ROR gamma CHO cells were dispensed at 1,000 cells in 4 uL of culture medium per well into white wall/solid bottom 1536-well plates using a Multidrop Combi (Thermo Scientific, Waltham, MA) dispenser. Following incubation at 37 C and 5% CO2 for 4 hr, 23 nL of compounds dissolved in DMSO, positive controls or DMSO only were transferred by a Pintool station (Kalypsys, San Diego, CA) and after 2 hr incubation at 37 C, one ul of 1 uM (final concentration) of Doxycycline Hyclate was added to all the wells by using a Flying Reagent Dispenser (FRD) (Aurora Discovery, San Diego, CA). After 16 hr incubation at 37 C and 5% CO2, 5 uL of CellTiter-Glo reagent (Promega Corporation, Madison, WI) was added to each assay plate using FRD. After 30 min incubation at room temperature, luminescence was quantified on a ViewLux plate reader (Perkin Elmer, Waltham, MA).
As to `O=C=NCC1CCCC(CN=C=O)C1` (stereo not given), the call was inactive. On the same count and under the same terms, to `CC(C)[C@H]1CC[C@H](C)C[C@@H]1O` belongs “inactive”. Still for that read-out and setting: to `COCCc1ccccn1` belongs “inactive”; to `CCCCCCCCCOC(=O)c1ccccc1C(=O)OCCCCCCCCC`, “inactive”; to `C=CCN1C[C@H](C(=O)N(CCCN(C)C)C(=O)NCC)C[C@@H]2c3cccc4[nH]cc(c34)C[C@H]21`, “inactive”.

Turning to `CCn1cc(C(=O)O)c(=O)c2cnc(N3CCCC3)nc21`, the activity, negative = cytotoxicity is 1.16% [at 8.39 µM]. On to `CC1(C)Cc2cccc(N)c2O1`, for which the outcome was inactive.

Take `CC1(C)O[C@H]2CC(=O)OC[C@]23[C@H]2CC[C@@]4(C)[C@H](c5ccoc5)OC(=O)[C@H]5O[C@]54[C@]2(C)C(=O)C[C@@H]13`: the compound was called inactive. Still for that read-out and setting: to `CO[C@@]1(NC(=O)Cc2cccs2)C(=O)N2C(C(=O)O)=C(COC(N)=O)CS[C@@H]21` belongs “inactive”. Same read-out and setting: the result for `N#Cc1cscn1` reads “inactive”; that for `Fc1ccccc1`, “inactive”; that for `OCC1(CO)COCOC1`, “inactive”. With `NCC1(Cc2noc(=O)[nH]2)CCCCC1`, the outcome was inactive. For the compound `O/N=C/C=N/O`, the call was inactive. On to `N#CCC(=O)NN`, for which the call was inactive. Still for that read-out and setting: to `C=CC(=O)CCCCC` belongs “inactive”. As to `C=C(C)[C@@H]1CC=C(C)CC1`, the compound was called inactive. In the case of `CCCCCCCCCCCCCBr`, the result was inactive. Same read-out and setting: to `CCCCCCCCCCOC(C)=O` belongs “inactive”. Still for that read-out and setting: to `Cc1c(Cl)cccc1Cl` belongs “inactive”. The same measure, in the same setting: to `Cc1c(C(=O)c2c[nH]n(C)c2=O)ccc(S(C)(=O)=O)c1C1=NOCC1` belongs “inactive”; to `O=C(O)CONC(=O)c1ccccc1`, “inactive”; to `CC(C)(CO)C(O)C(=O)NCCCO` (stereo not given), “inactive”.

Take `OC[C@H]1O[C@@H](O[C@@H]2[C@@H](CO)O[C@](O)(CO)[C@H]2O)[C@H](O)[C@@H](O)[C@H]1O`: the compound was called inactive. The same measure, in the same setting: the result for `CC(O)CC(C)O` (stereo not given) reads “inactive”; that for `COc1cc2c(cc1OC)C(=O)C(CC1CCN(Cc3ccccc3)CC1)C2` (stereo not given), “inactive”. Same read-out and setting: the result for `CC(C)=CCC[C@@](C)(O)[C@H]1CC=C(C)CC1` reads “inactive”.

With `Cc1c(N)cccc1Cl`, the outcome was inactive. On the same count and under the same terms, the result for `CCCCCc1cccc(=O)o1` reads “inactive”.

Consider `CCCCSCCCC`, for which the compound was classed as inactive. For `N#Cc1ccccc1O`, the result was inactive. The same measure, in the same setting: the result for `C#CCN[C@@H]1CCc2ccccc21` reads “inactive”.

Regarding `CC/C(C)=N\O[Si](C)(O/N=C(\C)CC)O/N=C(\C)CC`, the call was inactive. Still for that read-out and setting: the result for `CC(C)(C)NC[C@H](O)COc1cccc2c1CCCC2=O` reads “inactive”; that for `C=C(C)c1cccc(C(C)(C)N=C=O)c1`, “inactive”; that for `CC(=O)CC(=O)Nc1ccc(C)cc1C`, “inactive”. The same measure, in the same setting: the result for `COc1ccc(CCO)cc1` reads “inactive”. On the same count and under the same terms, the result for `CCCC(=O)Nc1ccc(OCC(O)CNC(C)C)c(C(C)=O)c1` (stereo not given) reads “inactive”; that for `C/C=C(\C)C(=O)OCCc1ccccc1`, “inactive”. Regarding `C=CC/C=C/C`, the compound was called inactive.

The values are drawn from PubChem BioAssay (Tox21).
